# According to PubChem BioAssay (Tox21):
# Values joined by “and” are separate entries in the source; they are usually repeats but may differ in a detail not shown here. Equal entries are not always repeated. Inconclusive results are not listed. Where a call stands in place of a potency, no number is given. Some compounds were tested as several samples or in several runs, with calls that do not always agree. Active and inactive are the calls of the source. Calls come from the whole dose curve; as a rule, active = well fitted cell-killing curve with a large enough effect in the repeat runs; inconclusive = weak or mixed curves; inactive = flat fitted curve, though single readings scatter.
# Experiment: qHTS RealTime-Glo MT Cell Viability Assay in HepG2 cells - 32 hour (AID 1224877); note: nearly all actives have a fitted effect of over 55% in size
# Conditions: RealTime-Glo luminescence; series mostly up to 76.8 µM
# Source text: U.S. Tox21 Program National Center for Advancing Translational Sciences [NCATS] NIH Chemical Genomics Center [NCGC] U.S. Environmental Protection Agency [EPA] National Institutes of Environmental Health Sciences [NIEHS] National Toxicology Program [NTP] U.S. Food and Drug Administration [FDA] Tox21 Assay Overview: Measure of cell viability is critical in the cell-base assay. Analysis of cell viability is necessary for the characterization of cell responses to cytotoxic drugs and environmental stress. A RealTime-Glo MT Cell Viability Assay to monitor cell viability in real time of continues cell culture during 40 hours of compound treatment was used to screen Tox21 10K library compounds in HepG2 cells. The RealTime-Glo MT Cell Viability Assay is a nonlytic, homogeneous, bioluminescent method to measure cell viability in real time using a simple, plate-based method. The assay involves adding NanoLuc luciferase and a cell-permeant prosubstrate to cells in culture. Viable cells reduce the proprietary prosubstrate to generate a substrate for NanoLuc luciferase. This substrate diffuses from cells into the surrounding culture medium, where it is rapidly used by the NanoLuc Enzyme to produce a luminescent signal. The signal correlates with the number of viable cells, making the assay well suited for cytotoxicity studies.
# Tox21 Assay Protocol Summary: The mixture of HepG2 cell suspension and reagents were dispensed at 600cells/6 ul/well in 1536-well tissue culture treated black solid bottom plates using a Multidrop dispenser. After the assay plates were incubated at a 37 C/5% CO2 incubator for 5 hours, 23 nL of compounds dissolved in DMSO, positive and negative controls was transferred to the assay plate by a pintool work station. The plates were incubated at 37 C for 40 hours. The luminescence intensity were measured at 0h, 8h, 16h, 24h, 32h and 40h time points using ViewLux plate reader during compound treatment.
# Potency is the fitted concentration of half-maximal effect.
row,Structure (SMILES),Potency
1,ClCC(Cl)CCl,inactive
2,CN(C)P(=O)(N(C)C)N(C)C,inactive
3,C=C(C)C#N,inactive
4,CC1(C)Cc2cccc(O)c2O1,inactive
5,Cn1c(-c2ccccc2)cc(-c2ccccc2)[n+]1C,inactive
6,O=NN(c1ccccc1)c1ccccc1,inactive
7,COP(=S)(OC)SCn1nnc2ccccc2c1=O,inactive
8,Cl,inactive
9,Cc1cccc(N=Nc2ccc(N(C)C)cc2)c1,inactive
10,O=S(=O)(O)C(F)(F)C(F)(F)C(F)(F)C(F)(F)C(F)(F)C(F)(F)C(F)(F)C(F)(F)F,inactive
11,NC(=O)CN1CCCC1=O,inactive
12,Clc1cccc(C(Cl)(Cl)Cl)n1,inactive
13,OCCOCCO,inactive
14,CC(C)Nc1nc(Cl)nc(NC(C)C)n1,inactive
15,CC(C)(c1ccc(OCC2CO2)cc1)c1ccc(OCC2CO2)cc1 (stereo not given),inactive
16,CCN(CC)C(=O)C(C)Oc1cccc2ccccc12 (stereo not given),inactive
17,O=[N+]([O-])c1ccc(Nc2ccccc2)cc1,inactive
18,Cc1ccc([N+](=O)[O-])cc1,inactive
19,CC(O)CN(CC(C)O)CC(C)O (stereo not given),inactive
20,CN(C)c1ccccc1,inactive

row,Structure (SMILES),Potency
1,CCC/C=N/O,inactive
2,COc1ccc(CO)cc1,inactive
3,Oc1ccc(Cl)cc1Cc1ccccc1,inactive and 49.6 µM (active)
4,ClCc1ccccn1,inactive
5,COc1ccc(C=O)cc1OC,inactive
6,Brc1ccc(Br)cc1,inactive
7,CC(C)(O)C(=O)Nc1ccc([N+](=O)[O-])c(C(F)(F)F)c1,inactive
8,CN(C)c1nc(=O)n(C2CCCCC2)c(=O)n1C,inactive
9,CNC(=S)S,inactive
10,Nc1ccc2ccccc2c1,inactive
11,OC(c1ccc(Cl)cc1)(c1cncnc1)c1ccccc1Cl (stereo not given),17.7 µM (active) and inactive
12,O=[N+]([O-])c1ccc(Cl)c([N+](=O)[O-])c1,35.2 µM (active) and 17.4 µM (active)
13,CNC(=O)Oc1cccc2c1OC(C)(C)C2,inactive
14,CCOC(=O)c1ccccc1N,inactive
15,CC(C)=CC1C(C(=O)OCc2cccc(Oc3ccccc3)c2)C1(C)C (stereo not given),inactive
16,CCC(=O)Nc1ccc(Cl)c(Cl)c1,inactive
17,C[C@]12CC[C@H]3[C@@H](CCC4=CC(=O)CC[C@@H]43)[C@@H]1CC[C@@H]2O,inactive
18,COP(=S)(OC)Oc1ccc(Sc2ccc(OP(=S)(OC)OC)cc2)cc1,inactive
19,CC1CC(=O)O1 (stereo not given),inactive
20,CC(C)CON=O,inactive
